High-throughput results: PubChem BioAssay, National Center for Advancing Translational Sciences (NCATS)
Pf Dd2 growth = blocks in vitro growth of P. falciparum Dd2; P. falciparum Dd2 growth, SYBR Green, 72 h; Potency, µM (doses to about 28.9 µM), inactives show top-dose activity, negative = inhibition, actives largely listed as inhibitors; 120,000 tested, 4.3% active; active = well fitted inhibition curve with a large enough effect;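 also: plate controls were DMSO vehicle for no effect and reference drug for full effect; nearly all actives have a fitted effect of over 65% in size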
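Infected erythrocytes (Dd2, 0.3% parasitemia, 2.5% hematocrit final) are added to compound in RPMI-1640/Albumax II medium, grown 72 h at 37C in low oxygen, then lysed with saponin/Triton-X containing SYBR Green and read by fluorescence.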
Active calls of the source: *; i = inactive; [ ] = remark or other dose. This excerpt belongs to a sample that is enriched for hits. Potency is read from the fitted curve at half-maximal effect.

SMILES	Pf Dd2 growth
CN(C)CCCn1ccnc1C1CCN(C(=O)C2CCCN(C)C2)CC1 (centres undefined)	11.4%
O=C(c1cnccn1)N1CCC2(CC1)NC(=O)N(Cc1cccc(Cl)c1)C2=O	i
COc1ccc(NC(=O)CN2C(=O)NC3(CCCCC3)C2=O)cc1Cl	-11.0%
CC(C)c1nc2c(c(-c3ccc(O)cc3)n1)CN(C(=O)c1ccccc1F)CC2	-7.9%
Cn1ncc(C(=O)N2CCN(c3ccccc3)CC2)c1C1CCN(C(=O)OC(C)(C)C)CC1	i
CCOc1ccc(-c2cc3nc(C4CCN(C(=O)OC(C)(C)C)CC4)c(C(=O)Nc4ccc(C)cc4Cl)cn3n2)cc1	3.98µM*
C[C@@H]1C(=O)O[C@H]2[C@H]1CC[C@@]1(C)Cc3sc(Nc4ccc(O)cc4)nc3[C@@H](C)[C@H]21	i
Cc1nnc(-c2cc(-c3ccc(CO)cc3)ccn2)n1Cc1ccncc1	i
CN1CCC(Oc2ncccc2C(=O)O)CC1	32.9%
Cc1nc(-c2c3n(c(=O)n(CC(=O)Nc4cc(Cl)ccc4C)c2=O)CCCCC3)no1	0.0%
O=C(Nc1ccc(Cl)cc1Cl)c1cnn2c1CN(C(=O)c1ccccc1)CC2	-14.2%
Cc1ccc2nc3n(c2c1)[C@@H](CNCc1ccccc1)COC3	i
C#C[C@H]1CN2CC[C@H]1C[C@@H]2CNC(=O)c1ccc2c(c1)OCO2	i
O=C(CCCc1ccccc1)N1CC(c2noc(COc3ccccc3)n2)C1	-8.4%
CN(C)c1nc2c(c(=O)[nH]1)CCN(Cc1ccccc1F)CC2	i[5.79 µM]
COCCNC(=O)c1ccc2nnc(-c3cncc(Cl)c3)n2c1	146.0%
CCc1noc(-c2cn(C3CCN(C(=O)c4cccc(Br)c4)C3)nn2)n1 (centres undefined)	i
Cc1ccc(C(=O)N2CCc3sc(C(=O)NCc4ccc(C)o4)cc3C2)cc1	11.2µM*
Cc1noc(-c2cn(C3CCN(C(=O)c4ccc(F)cc4)CC3)nn2)n1	i
C=CCN(C)C(=O)C[C@@H]1c2nc(NC(=O)c3ccc(OC)cc3)sc2C[C@@H]2[C@](C)(CO)[C@H](O)CC[C@]21C	-6.1%
CC1(COc2ccc3[nH]ccc3c2)COc2ccc(C(=O)N3CC(O)C3)cc2N1 (centres undefined)	-8.3%[44.1 µM]
COc1cc(NC(=O)Cn2c(C)cc3nc4n(c(=O)c32)CCC4)cc(OC)c1OC	297.5%
Cc1nn(C)cc1CN(C)C(=O)c1cn2ccnc(-c3ccccc3)c2n1	-10.7%
O=C(CN1C(=O)CNC1=O)NCc1cccnc1Oc1ccccc1F	-1.5%
CC(=O)Nc1ccc(NC(=O)Cn2ccn3nc(-c4ccc(F)cc4)c(CO)c3c2=O)cc1	11.0%
SMILES	Pf Dd2 growth
CC(C)(C)c1ccc(C(=O)Nc2nc3c(s2)C[C@@H]2[C@](C)(CO)[C@H](O)CC[C@@]2(C)[C@@H]3CC(=O)N2CCC(C(N)=O)CC2)cc1	11.2µM*
O=C1NC(=NC2CCCC2)C2(CCCN(Cc3cccnc3)C2)N1c1cccnc1 (centres undefined)	7.3%
Cc1nc(CN2CCOC3(CCN(Cc4ccccc4Cl)CC3)C2=O)cs1	i
N#Cc1c(-c2ccccc2)cc(-c2ccccc2)nc1SCC(=O)Nc1ccc(Cl)cc1	-13.2%
Cc1cnc2c(C(=O)N[C@H](C3CCNCC3)C3CC(O)C3)cnn2c1 (some centres undefined)	-10.3%
COc1cc(CN2CCCC(COc3ccccc3C(=O)N3CCCC3)C2)ccc1O (centres undefined)	i
CCCCS(=O)(=O)c1nc(-c2ccc(Br)cc2)cc(-c2ccccc2)c1C#N	5.01µM*
Cc1cccc(NC(=O)Cn2c(-c3cccc(Cl)c3)nc(C)c(CCO)c2=O)c1	-3.3%
O=C1CC(c2ccccc2)N(C(=O)C2CC2)CCCN(S(=O)(=O)c2cccnc2)CCN1 (centres undefined)	-5.0%
CCc1ccccc1N(C)C(=O)Nc1cn(CC(C)C)c(=O)c2ccccc12	8.91µM*
O=C(O)c1ccc(-c2ccc(C(=O)O)nc2)cc1	-1.7%[44.1 µM]
COCCC(=O)N1CCc2c(n(CCOc3ccccc3)n(-c3ccccc3)c2=O)C1	23.2%[44.1 µM]
O=C(NCc1ccc(Cl)cc1)C1CCCN(c2cnn(Cc3ccccc3)c(=O)c2)C1 (centres undefined)	11.2µM*
COc1ccc(OC)c(NC(=O)Cn2c(-c3cnccn3)nc(C)c(CCO)c2=O)c1	-3.6%
COc1ccc(CNc2cc3c(cn2)CN(Cc2ccccc2)CCN3)cc1OC	-15.4%[44.1 µM]
Cc1ccccc1Cn1c2ccccc2c2cnn(CC(=O)NCc3cccc(Cl)c3)c(=O)c21	-5.1%
COC(=O)c1ccc2c(c1)N(Cc1cc(C)ccc1C)C(=O)c1ccccc1S2	i
Oc1cccc(-c2cc(C[C@@H]3CC[C@H](O)[C@@H](CNC4CCC4)O3)no2)c1	3.6%[44.1 µM]
COC[C@@H]1CN(c2ncccn2)C[C@H]1C(=O)NCc1ccccn1	-8.8%
CCOc1ccccc1NC(=O)Cn1c(N2CCN(c3ccccc3)CC2)nc(C)cc1=O	5.62µM*
COc1ccc2nc3n(c2c1)[C@@H](CNCc1ccc(C(=O)O)cc1)COC3	13.2%[44.1 µM]
Cc1cccc(C(=O)Nc2cccc(C3OC(=O)N(Cc4ccccc4)C3C(=O)NCC(C)C)c2)c1 (centres undefined)	-8.1%
CNC(=O)[C@@H](C1CC1)N1CCC[C@H]1C(=O)NCC1CC1	11.1%[44.1 µM]
COc1ccc2c(c1)nc1n2[C@@H](CN(Cc2nccs2)Cc2nccs2)COC1	-25.4%[44.1 µM]
CN(C)Cc1nnc(C2CC(NC(=O)CSCC3CC3)C2)n1C (centres undefined)	4.3%
SMILES	Pf Dd2 growth
CCc1cccc(-n2c(=O)c3cccnc3n2CC(=O)NCc2ccccc2Cl)c1	2.24µM*
CN(Cc1ccc(F)cc1)c1ccc2ncc(Nc3ccc4c(c3)OCO4)n2n1	-16.2%[44.1 µM]
Cc1cccc(C)c1NC(=O)N1CCC2(CC1)SCC(=O)N2Cc1ccccc1	-7.4%
CC(=O)C1=C(c2ccc(Cl)cc2)N(C(C)=O)n2c(nnc2C2CCCCC2)S1	1µM*
CCN(C(=O)c1cc2c(Cl)nc3ccccc3c2s1)c1cccc(Cl)c1	10µM*
O=C(Nc1ccc(Cl)cc1)c1ccc2c(c1)N(Cc1ccccc1)CCS2	4.47µM*
Cn1ncc(N2CCCC(CC(=O)NCCN3CCCCC3)C2)cc1=O (centres undefined)	24.9%
COc1ccc(Nc2ncnc3onc(-c4ccc(Cl)cc4)c23)cc1Cl	15.8%
O=C1C(N2CCN(S(=O)(=O)c3cccs3)CC2)CCN1Cc1cccnc1 (centres undefined)	-11.5%
CCOC(=O)Cn1cc2c(c1-c1ccc(Cl)cc1)c(=O)n(C)c(=O)n2C	-6.9%
CCC(C(=O)NC1CCN(c2cnn(C)c(=O)c2)CC1)c1ccccc1 (centres undefined)	-0.8%
CC(C)CN(CCCNC(=O)CN1C(=O)COc2ccc(S(=O)(=O)N3CCCCCC3)cc21)CC(C)C	11.2µM*
CCCn1ccnc1CN1C[C@@H](NC(=O)c2ccon2)C[C@H]1C(=O)NCC	-3.1%
CNC(=O)c1cc[nH]c1C1CCCN(C(=O)c2cccs2)C1 (centres undefined)	26.4%
COc1ccc(CN2CCC(O)(c3csc(CN4CCN(C)CC4)n3)CC2)cc1	i
